For some assays here: Results with a measured potency or affinity are listed apart. Calls of active or inactive are those of the source. Unless noted, no rule for the calls is given here.
What was measured:
[1] = antimalarial activity against Dd2 strain (AID 2302;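 active = growth inhibition above 50% at the single 2 µM test dose, taken to imply half-maximal potency below 2 µM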;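 also: 0% = DMSO untreated growth and 100% = chloroquine plus artemisinin killed control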); conditions: P. falciparum Dd2 in RBCs, LDH growth readout, 72 h; at 2 µM; stronger effect = higher value
[2] = HepG2 cytotoxicity, primary screen, cytotoxicity control for P. falciparum antimalarial project, cell-based, ATP luminescence (AID 2303;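 active = inhibition above 50%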;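 also: 0% = DMSO wells and 100% = digitonin-killed cells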); conditions: HepG2 viability, 24-48 h, at 10 µM, stronger effect = higher value
[3] = target: L-lactate dehydrogenase (Plasmodium falciparum (isolate CDC / Honduras)) (UniProt Q27743); experiment: PfLDH activity inhibition – cell lysate, 3D7 strain, counter-screen for P. falciparum growth inhibition project (AID 2304);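 also: 0% = vehicle and 100% = reference inhibitor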; conditions: P. falciparum 3D7 crude extract, LDH APAD/NBT absorbance; at 2 µM; stronger effect = higher value
Chain of L-lactate dehydrogenase (Plasmodium falciparum (isolate CDC / Honduras)) (Q27743 whole entry, looked up): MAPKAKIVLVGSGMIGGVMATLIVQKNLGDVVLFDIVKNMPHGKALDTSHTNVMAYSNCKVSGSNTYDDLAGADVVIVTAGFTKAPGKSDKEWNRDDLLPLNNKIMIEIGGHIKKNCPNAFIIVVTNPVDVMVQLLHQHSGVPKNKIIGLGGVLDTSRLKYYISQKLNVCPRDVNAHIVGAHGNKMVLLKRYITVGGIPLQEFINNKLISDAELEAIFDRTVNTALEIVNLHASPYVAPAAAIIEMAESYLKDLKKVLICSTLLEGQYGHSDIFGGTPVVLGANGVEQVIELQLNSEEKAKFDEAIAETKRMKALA

[4] = inhibition of 3D7 malaria parasite growth – strain 3D7 (AID 2306);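 also: 0% = DMSO wells and 100% = chloroquine plus artemisinin control wells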; conditions: P. falciparum 3D7 erythrocytic growth, LDH absorbance, 72 h; at 2 µM; stronger effect = higher value
[5] = target: Calcium-dependent protein kinase 1 (Plasmodium falciparum (isolate 3D7)) (UniProt P62344); experiment: PfCDPK1 kinase inhibitors, biochemical, TCAMS library (AID 1159585; cut-off not given, nearly all actives have IC50 up to about 0.98 µM;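 also: inhibitors leave more ATP so luminescence rises with inhibition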); conditions: recombinant PfCDPK1, Kinase-Glo ATP depletion luminescence
Chain of Calcium-dependent protein kinase 1 (Plasmodium falciparum (isolate 3D7)) (P62344 whole entry, looked up): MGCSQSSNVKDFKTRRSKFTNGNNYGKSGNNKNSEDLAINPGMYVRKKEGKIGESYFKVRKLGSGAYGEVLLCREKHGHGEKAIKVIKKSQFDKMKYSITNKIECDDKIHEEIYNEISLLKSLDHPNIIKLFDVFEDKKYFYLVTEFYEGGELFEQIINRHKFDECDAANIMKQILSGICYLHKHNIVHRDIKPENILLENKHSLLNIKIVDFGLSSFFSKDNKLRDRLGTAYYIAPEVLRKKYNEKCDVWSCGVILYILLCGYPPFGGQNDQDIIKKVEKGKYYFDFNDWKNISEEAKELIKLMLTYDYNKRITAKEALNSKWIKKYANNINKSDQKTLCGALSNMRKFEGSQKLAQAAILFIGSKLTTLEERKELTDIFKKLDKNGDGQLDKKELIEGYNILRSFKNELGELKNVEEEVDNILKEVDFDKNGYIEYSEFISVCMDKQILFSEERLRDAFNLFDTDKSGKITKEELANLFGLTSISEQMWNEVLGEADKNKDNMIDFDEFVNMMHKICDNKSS

[6] = target: Plasmodium falciparum protein kinase 6 (PK6, PF3D7_1337100) (UniProt Q8IDW1); experiment: PfPK6 kinase inhibitors, biochemical, TCAMS library (AID 1159586); conditions: recombinant PfPK6, Kinase-Glo ATP depletion luminescence
Chain of Plasmodium falciparum protein kinase 6 (PK6, PF3D7_1337100) (Q8IDW1 1-305): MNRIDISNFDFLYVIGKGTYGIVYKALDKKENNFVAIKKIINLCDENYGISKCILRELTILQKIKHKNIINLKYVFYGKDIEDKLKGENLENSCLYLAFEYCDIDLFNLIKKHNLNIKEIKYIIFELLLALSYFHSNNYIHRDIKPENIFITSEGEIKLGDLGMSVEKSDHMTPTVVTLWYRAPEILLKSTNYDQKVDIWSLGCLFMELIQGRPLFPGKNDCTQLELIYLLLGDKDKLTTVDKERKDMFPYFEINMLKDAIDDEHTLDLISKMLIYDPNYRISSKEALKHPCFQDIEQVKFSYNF

[7] = target: Protein kinase 7 (PK7), Plasmodium falciparum 3D7 (PF3D7_0213400) (UniProt Q7YTF7); experiment: inhibition of Plasmodium PK7 catalytic activity – biochemical, TCAMS antimalarial set, Kinase-Glo luminescence (AID 1159587); conditions: recombinant PfPK7, Kinase-Glo ATP depletion luminescence
Chain of Protein kinase 7 (PK7), Plasmodium falciparum 3D7 (PF3D7_0213400) (Q7YTF7 1-343): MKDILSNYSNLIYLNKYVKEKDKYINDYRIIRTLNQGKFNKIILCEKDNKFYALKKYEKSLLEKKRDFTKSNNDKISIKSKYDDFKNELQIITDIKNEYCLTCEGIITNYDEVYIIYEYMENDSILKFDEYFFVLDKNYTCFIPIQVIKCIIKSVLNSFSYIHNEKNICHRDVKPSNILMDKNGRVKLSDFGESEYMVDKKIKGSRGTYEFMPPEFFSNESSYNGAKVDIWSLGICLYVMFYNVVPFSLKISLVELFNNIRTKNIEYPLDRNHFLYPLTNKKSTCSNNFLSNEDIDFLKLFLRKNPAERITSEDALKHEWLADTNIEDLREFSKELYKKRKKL

[8] = target: Calcium-dependent protein kinase 4 (Plasmodium falciparum (isolate 3D7)) (UniProt Q8IBS5); experiment: PfCDPK4 kinase inhibitors, biochemical, TCAMS library (AID 1159588; cut-off not given, nearly all actives have IC50 up to about 0.91 µM); conditions: recombinant PfCDPK4, Kinase-Glo ATP depletion luminescence
Chain of Calcium-dependent protein kinase 4 (Plasmodium falciparum (isolate 3D7)) (Q8IBS5 whole entry, looked up): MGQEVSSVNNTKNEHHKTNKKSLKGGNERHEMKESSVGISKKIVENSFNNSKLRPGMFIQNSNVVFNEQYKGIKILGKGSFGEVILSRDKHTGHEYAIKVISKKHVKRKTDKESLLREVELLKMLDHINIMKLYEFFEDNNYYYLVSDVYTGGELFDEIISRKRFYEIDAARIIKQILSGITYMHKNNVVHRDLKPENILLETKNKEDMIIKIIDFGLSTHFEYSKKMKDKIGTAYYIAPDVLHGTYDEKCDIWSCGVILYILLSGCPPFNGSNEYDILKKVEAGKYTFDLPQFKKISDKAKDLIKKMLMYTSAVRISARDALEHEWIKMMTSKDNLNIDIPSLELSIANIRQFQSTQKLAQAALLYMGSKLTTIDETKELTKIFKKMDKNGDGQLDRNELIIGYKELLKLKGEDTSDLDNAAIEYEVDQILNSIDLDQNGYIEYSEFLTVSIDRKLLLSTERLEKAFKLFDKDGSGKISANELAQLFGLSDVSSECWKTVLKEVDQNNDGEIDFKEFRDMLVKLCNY

COc1ccc(CNCc2ccccc2)cc1-c1ccc(S(=O)(=O)NCCN2CCCC2)c(C)c1
active: growth inhibition [1] 50% | growth inhibition [4] 99%
inactive: inhibition [2] 33% | inhibition [3] 3% | outcome [5] | outcome [6] | outcome [7] | outcome [8]

CN1CCN(Cc2cc3cc(NC(=O)/C=C/c4ccc(Cl)cc4)ccc3s2)CC1
active: inhibition [2] 51% | growth inhibition [4] 100%
inactive: growth inhibition [1] 20% | inhibition [3] 2% | outcome [5] | outcome [6] | outcome [7] | outcome [8]

Nc1nccc2ccc(-c3ccc4nccn4c3)cc12
active: growth inhibition [1] 100% | growth inhibition [4] 101%
inactive: inhibition [2] 15% | inhibition [3] -2% | outcome [5] | outcome [6] | outcome [7] | outcome [8]

Cc1cccc(-n2c(=O)c3c4c(sc3n3c(SCCC(C)C)nnc23)CCCC4)c1
active: growth inhibition [4] 90%
inactive: growth inhibition [1] 8% | inhibition [2] -2% | inhibition [3] -4% | outcome [5] | outcome [6] | outcome [7] | outcome [8]

COc1ccc2nc(Nc3nc4ccncc4[nH]3)sc2c1
active: growth inhibition [4] 88%
inactive: growth inhibition [1] 26% | inhibition [2] 8% | inhibition [3] 0% | outcome [5] | outcome [6] | outcome [7] | outcome [8]

Oc1ccc2[nH]c(-c3ccc(OC(F)(F)F)cc3)nc2c1CNC1CCCC1
active: growth inhibition [1] 97% | growth inhibition [4] 99%
inactive: inhibition [2] 32% | inhibition [3] 0% | outcome [5] | outcome [6] | outcome [7] | outcome [8]

Cc1cc(C(=O)Nc2ccc3c(c2)CCN3C2CCN(Cc3ccc(O)cc3)C2)no1 (stereo not given)
inactive: inhibition [2] 3% | inhibition [3] -1% | outcome [5] | outcome [6] | outcome [7] | outcome [8]
active: growth inhibition [1] 86% | growth inhibition [4] 95%

O=C(Nc1ccc2c(c1)CCCN2S(=O)(=O)c1cccs1)c1cc([N+](=O)[O-])ccc1Cl
active: growth inhibition [1] 95% | growth inhibition [4] 93%
inactive: inhibition [2] 29% | inhibition [3] 3% | outcome [5] | outcome [6] | outcome [7] | outcome [8]

O=C(NC1CC1)c1ccc(N2CCN(Cc3ccc(Cl)cc3)CC2)nc1
active: growth inhibition [1] 81% | growth inhibition [4] 84%
inactive: inhibition [2] 16% | inhibition [3] 3% | outcome [5] | outcome [6] | outcome [7] | outcome [8]

CN(C)CCCOc1ccc(-c2csc(NC(N)=NCc3ccccc3)n2)cc1
active: growth inhibition [1] 97% | inhibition [2] 57% | growth inhibition [4] 100%
inactive: inhibition [3] 5% | outcome [5] | outcome [6] | outcome [7] | outcome [8]

Cc1c(C)n(Cc2ccccc2)c2ncnc(OC3CCN(CC(=O)NCC4CC4)CC3)c12
inactive: inhibition [2] 17% | inhibition [3] -3% | outcome [5] | outcome [6] | outcome [7] | outcome [8]
active: growth inhibition [1] 79% | growth inhibition [4] 92%

Cc1cc(N[C@@H](Cc2ccccc2)C(=O)NCc2cccc(F)c2)nc(NCCOc2ccccc2)n1
inactive: growth inhibition [1] 7% | inhibition [2] 0% | inhibition [3] -3% | outcome [5] | outcome [6] | outcome [7] | outcome [8]
active: growth inhibition [4] 97%

Cc1ccc(C2(CN3CCC(NC(=O)c4[nH]ncc4Cl)CC3)CCCCC2)cc1
active: growth inhibition [1] 96% | growth inhibition [4] 97%
inactive: inhibition [2] -11% | inhibition [3] -3% | outcome [5] | outcome [6] | outcome [7] | outcome [8]

O=C(CN1CCCC1)Nc1cccc(C(=O)Nc2cccc(C(F)(F)F)c2)c1
active: growth inhibition [1] 83% | growth inhibition [4] 95%
inactive: inhibition [2] 9% | inhibition [3] 1% | outcome [5] | outcome [6] | outcome [7] | outcome [8]

COc1ccc2nccc(NC(=O)C3CCC(NCc4cnc(SC)c([N+](=O)[O-])c4)CC3)c2n1 (stereo not given)
inactive: growth inhibition [1] 44% | inhibition [2] 8% | inhibition [3] 5% | outcome [5] | outcome [6] | outcome [7] | outcome [8]
active: growth inhibition [4] 89%

Cc1ccc(NC(=O)c2ccnc(N3CCN(c4ccncc4)CC3)c2)cc1F
inactive: growth inhibition [1] 12% | inhibition [2] 43% | inhibition [3] -2% | outcome [5] | outcome [6] | outcome [7] | outcome [8]
active: growth inhibition [4] 94%

Nc1cc(-c2ccc(-c3cccs3)s2)nc2ccccc12
inactive: inhibition [2] 32% | inhibition [3] 5% | outcome [5] | outcome [6] | outcome [7] | outcome [8]
active: growth inhibition [1] 50% | growth inhibition [4] 100%

COc1ccc(C(=O)N2CCc3cc4nccc(N5CCN6CCC[C@H]6C5)c4cc32)cc1
inactive: inhibition [2] 1% | inhibition [3] -12% | outcome [5] | outcome [6] | outcome [7] | outcome [8]
active: growth inhibition [1] 50% | growth inhibition [4] 98%

CCNc1cc(C(=O)N[C@@H](Cc2ccccc2)[C@H](O)CN[C@H](C)C(C)(C)C)cc(N2CCCCS2(=O)=O)c1
inactive: growth inhibition [1] 41% | inhibition [2] 4% | inhibition [3] -2% | outcome [5] | outcome [6] | outcome [7] | outcome [8]
active: growth inhibition [4] 95%

COc1ccc(-c2cc3ncnc(N4CCN(CCN5CCCC5)CC4)c3s2)cc1
inactive: inhibition [2] 22% | inhibition [3] -2% | outcome [5] | outcome [6] | outcome [7] | outcome [8]
active: growth inhibition [1] 90% | growth inhibition [4] 98%

Cn1c(Nc2cc(C(C)(C)C)on2)nc2cc(Nc3ccnc(Nc4cccc(S(=O)(=O)N5CCOCC5)c4)n3)ccc21
active: growth inhibition [1] 96% | growth inhibition [4] 101%
inactive: inhibition [2] 32% | inhibition [3] 5% | outcome [5] | outcome [6] | outcome [7] | outcome [8]

CN(C)C(=O)c1ccc(CN(Cc2ccc3c(c2)OCCO3)Cc2ccc3c(c2)OCO3)cc1
active: growth inhibition [1] 95% | growth inhibition [4] 89%
inactive: inhibition [2] -10% | inhibition [3] 3% | outcome [5] | outcome [6] | outcome [7] | outcome [8]

O=C(Nc1ccccc1)N(Cc1ccccc1-c1cccc(CNCc2ccc3c(c2)OCO3)c1)C1CCN(Cc2ccccc2)CC1
inactive: inhibition [2] 35% | inhibition [3] 1% | outcome [5] | outcome [6] | outcome [7] | outcome [8]
active: growth inhibition [1] 64% | growth inhibition [4] 101%

COc1ccc2ncc(F)c(CCN3C[C@H](CNCc4ccc5c(n4)NC(=O)CS5)[C@H](O)C3)c2c1
active: growth inhibition [4] 92%
inactive: growth inhibition [1] 34% | inhibition [2] -3% | inhibition [3] -3% | outcome [5] | outcome [6] | outcome [7] | outcome [8]

CCCCC(CCCC)CN1C(=O)C(c2ccccc2)(c2ccccc2)N=C1N
active: growth inhibition [1] 96% | growth inhibition [4] 96%
inactive: inhibition [2] 28% | inhibition [3] -3% | outcome [5] | outcome [6] | outcome [7] | outcome [8]

CC(C)(C)c1ccc(NC(=O)c2cccc(CN3CCCN(Cc4ccsc4)CC3)c2)cc1
active: growth inhibition [4] 96%
inactive: growth inhibition [1] 3% | inhibition [2] 33% | inhibition [3] -4% | outcome [5] | outcome [6] | outcome [7] | outcome [8]

C=CCn1c(Sc2ccc(C#N)c([N+](=O)[O-])c2)nnc1-c1ccc(Cl)cc1
inactive: inhibition [2] 13% | inhibition [3] 3% | outcome [5] | outcome [6] | outcome [7] | outcome [8]
active: growth inhibition [1] 85% | growth inhibition [4] 97%

Cc1noc(NC(=O)c2sc3ccccc3c2O)c1C
active: growth inhibition [1] 50% | growth inhibition [4] 90%
inactive: inhibition [2] -12% | inhibition [3] 0% | outcome [5] | outcome [6] | outcome [7] | outcome [8]

COc1ccc(-c2ccc(NC(=O)c3ccc(F)cc3)cc2)cc1CN1CCCN(C)CC1
inactive: growth inhibition [1] 35% | inhibition [2] 29% | inhibition [3] -2% | outcome [5] | outcome [6] | outcome [7] | outcome [8]
active: growth inhibition [4] 98%

CNC(=O)c1cnc(Nc2ccc(OCC(O)CN(C)C)cc2)nc1Nc1cccc(Br)c1 (stereo not given)
active: growth inhibition [1] 100% | inhibition [2] 68% | growth inhibition [4] 102%
inactive: inhibition [3] -5% | outcome [5] | outcome [6] | outcome [7] | outcome [8]

Cc1cc(NCCC(=O)NCCOc2ccccc2)nc(NCCc2ccccc2)n1
active: growth inhibition [4] 99%
inactive: growth inhibition [1] 9% | inhibition [2] -6% | inhibition [3] -1% | outcome [5] | outcome [6] | outcome [7] | outcome [8]

Cc1ccccc1C1CCN(C2CCC(NC(=O)/C=C/c3ccccc3C(F)(F)F)CC2)CC1 (stereo not given)
inactive: growth inhibition [1] 6% | inhibition [3] -1% | outcome [5] | outcome [6] | outcome [7] | outcome [8]
active: inhibition [2] 63% | growth inhibition [4] 83%

CCCNCc1ccc(-c2ccc(CN(CCOC)C(=O)c3ccccc3)cc2)nc1
active: growth inhibition [4] 94%
inactive: growth inhibition [1] 25% | inhibition [2] 16% | inhibition [3] -7% | outcome [5] | outcome [6] | outcome [7] | outcome [8]

O=C(c1ccc(Cl)cc1Cl)N1CCCC(C(F)(F)F)C1 (stereo not given)
inactive: growth inhibition [1] 47% | inhibition [2] 6% | inhibition [3] 3% | outcome [5] | outcome [6] | outcome [7] | outcome [8]
active: growth inhibition [4] 95%

COC(=O)c1cc2cccc(NC[C@@H](C)NC[C@H](O)c3cccc(Cl)c3)c2[nH]1
active: growth inhibition [1] 99% | growth inhibition [4] 98%
inactive: inhibition [2] -8% | inhibition [3] -3% | outcome [5] | outcome [6] | outcome [7] | outcome [8]

Cc1cc(OCCCN2CCCCC2C)ccc1NC(=O)COc1ccc(Cl)cc1C(=O)c1cc(Cl)cc(C#N)c1 (stereo not given)
active: growth inhibition [4] 91%
inactive: growth inhibition [1] 14% | inhibition [2] 23% | inhibition [3] -2% | outcome [5] | outcome [6] | outcome [7] | outcome [8]

C#CCN(Cc1cc2c(=O)[nH]c(N)nc2cc1C)c1ccc(C(=O)N[C@@H](CCC(=O)O)C(=O)O)cc1
inactive: inhibition [2] 28% | inhibition [3] -1% | outcome [5] | outcome [6] | outcome [7] | outcome [8]
active: growth inhibition [1] 74% | growth inhibition [4] 92%

FC(F)(F)c1ccc(CSc2ccc3nnc(-c4ccccn4)n3n2)cc1
inactive: inhibition [2] -2% | inhibition [3] -1% | outcome [5] | outcome [6] | outcome [7] | outcome [8]
active: growth inhibition [1] 54% | growth inhibition [4] 95%

COc1ccc2nccc([C@@H](O)CN3CCC(NCc4cn5cc(F)ccc5n4)CC3)c2c1
inactive: growth inhibition [1] 5% | inhibition [2] 19% | inhibition [3] -5% | outcome [5] | outcome [6] | outcome [7] | outcome [8]
active: growth inhibition [4] 96%

O=C(Nc1ccc(O)c(-c2nc3ccccc3[nH]2)c1)c1ccc([N+](=O)[O-])cc1
inactive: growth inhibition [1] 45% | inhibition [2] -2% | inhibition [3] -6% | outcome [5] | outcome [6] | outcome [7] | outcome [8]
active: growth inhibition [4] 97%

From PubChem BioAssay
